System: RIOK2
Conditions: concentration: 1 μM,replicates: in singlicate; n = 1
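Further: KINOMEscan kinase panel screen.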

| SMILES | %Inh [%] |
| --- | --- |
| Cn1ccc2ncnc(Oc3ccc(NC(=O)Nc4ccnc(C(F)(F)F)c4)c(Cl)c3)c21 | 19 |
| Cc1ccc(CC(=O)N2CCc3cc(-c4cn(C)c5ncnc(N)c45)ccc32)cc1 [GSK2634758] | 0 |
| CS(=O)(=O)c1cccc(CNc2nc(Nc3ccc4c(c3)[C@@H]3C[C@@H]4CNC3=O)ncc2C(F)(F)F)c1 | 0 |
| CNC(=O)c1ccccc1Nc1nc(Nc2cccc(CS(C)(=O)=O)c2)ncc1C.O=CO [GSK1520489] | 89 |
| Cn1ccc2ncnc(Oc3ccc(NC(=O)Nc4cccc(C(F)(F)F)c4)c(Cl)c3)c21 | 2 |
| CN1CCN(CCNc2nc3cc(Oc4ccc(NC(=O)Nc5cc(C(F)(F)F)ccc5F)cc4)ccc3[nH]2)CC1.Cl.Cl [GW768504] | 0 |
| O=C(NCC1CC1)c1ccc(-c2cc(C(=O)NC3CC3)ccc2F)cc1 [GW810445] | 0 |
| N#Cc1cccc(C(=O)NC2CCN(c3ccnc(Nc4ccc(F)cc4)n3)C2)c1 (centres unmarked) [GSK1379708] | 0 |
| FC(F)(F)c1cc(Br)cc(Nc2nccc(-c3cnn4ncccc34)n2)c1 [GW810578] | 82 |
| Cc1ccn2nc(-c3ccc(F)cc3)c(-c3ccncc3)c2c1.Cl [GW457859] | 0 |
| C[C@@H](Oc1cc(-n2cnc3cc(-c4cnn(C)c4)ccc32)sc1C(N)=O)c1ccccc1Cl [GSK580432] | 25 |
| Cn1ccc2ncnc(Oc3ccc(NC(=O)Nc4cncc(C(F)(F)F)c4)c(Cl)c3)c21 | 29 |
| CS(=O)(=O)Nc1ccc(-c2ccnc3[nH]ccc23)cc1 [GSK993273] | 67 |
| O=C(Nc1n[nH]c2cc(-c3ccco3)ccc12)C1CC1 [SB-737447] | 10 |
| OCCn1cc(-c2cnc3nnn(Cc4ccc5ncccc5c4)c3n2)cn1 | 0 |
| Cc1ccc(Nc2ccnc(Nc3ccc4c(c3)CS(=O)(=O)C4)n2)cc1O.Cl [GW579362] | 66 |
| Cn1ccc2ncnc(Oc3ccc(NC(=O)Nc4cccc(C(F)(F)F)c4)c(F)c3)c21 | 0 |
| CCOC(=O)N1CCC(n2cnc(-c3ccc(F)cc3)c2-c2ccnc(N)n2)CC1 [SB-219952] | 24 |
| CCn1c(-c2nonc2N)nc2cncc(Br)c21 [SB-738004] | 3 |

| SMILES | %Inh [%] |
| --- | --- |
| Cl.c1ccc(Oc2ccc(Nc3ccnc4cc(-c5ccc(CN6CCNCC6)o5)ccc34)cc2)nc1 [GW567142] | 0 |
| COc1cccc(C2=C(Nc3cccc(Cl)c3)C(=O)NC2=O)c1 [SB-341556] | 14 |
| CS(=O)c1ccc(-c2coc3ccc(-c4n[nH]c(=O)o4)cc23)cc1 (centres unmarked) | 37 |
| COC(=O)Nc1nc2cc(Oc3ccc(NC(=O)Nc4cc(C(F)(F)F)ccc4Cl)cc3)ccc2[nH]1.Cl [GW697465] | 2 |
| Cn1cc(-c2cccc3c(N)c(C(N)=O)nnc23)cn1 | 52 |
| C[C@@H]1CCN(C(=O)N2CCCC2)C[C@@H]1N(C)c1ncnc2[nH]ccc12 | 0 |
| Cc1ccc2c(-c3ccnc(Nc4ccc(C(F)(F)F)cc4)n3)cnn2n1 [GW819776] | 84 |
| C[C@@H](Oc1cc(-n2cnc3cc(-c4ccncc4)ccc32)sc1C(N)=O)c1ccccc1Cl [GSK479719] | 9 |
| CCNCC(Cc1ccccc1)NC(=O)c1cc(Br)c(-c2ccnc3[nH]ccc23)s1.Cl.Cl (centres unmarked) [GSK1383280] | 61 |
| Cc1nnc(-c2ccc3occ(-c4ccc(S(C)=O)cc4)c3n2)o1 (centres unmarked) | 0 |
| COc1cc2nccc(Nc3ccc(Oc4ccccc4)cc3)c2cc1OC.Cl [GI261656] | 0 |
| COc1cccc(OC)c1C(=O)Nc1cccc(-c2nn3ccccc3c2-c2ccnc(Nc3cccc(F)c3)n2)c1 [GSK361065] | 2 |
| COc1cc(Nc2nccc(N3CCC(NC(=O)c4cccc(C#N)c4)C3)n2)cc(OC)c1OC (centres unmarked) [GSK1379751] | 0 |
| O=C(Nc1cccc(C(F)(F)F)c1)c1cccc(Oc2ccc3nccn3n2)c1 | 0 |
| CC(C)c1nc(-c2cccc(NS(=O)(=O)c3ccccc3)c2)c(-c2ccnc(Nc3ccc4c(c3)CN(C)CC4)n2)s1 [GSK1649598] | 0 |
| CN1CCN(CCCNc2nccc(-c3c(-c4ccc(F)cc4)nn4cc(C(N)=O)ccc34)n2)CC1 [GW622475] | 27 |
| CC(=O)c1c(-c2ccncc2)[nH]c(-c2ccncc2)c1C [GW493036] | 14 |
| COC(=O)c1cccc(NC(=O)NC2CCN(c3ccnc(NCc4ccc(F)cc4)n3)CC2)c1 [GSK1379860] | 0 |

System: RIOK3
Conditions: concentration: 1 μM,replicates: in singlicate; n = 1

| SMILES | %Inh [%] |
| --- | --- |
| Cn1ccc2ncnc(Oc3ccc(NC(=O)Nc4ccnc(C(F)(F)F)c4)c(Cl)c3)c21 | 6 |
| Cc1ccc(CC(=O)N2CCc3cc(-c4cn(C)c5ncnc(N)c45)ccc32)cc1 [GSK2634758] | 0 |
| CS(=O)(=O)c1cccc(CNc2nc(Nc3ccc4c(c3)[C@@H]3C[C@@H]4CNC3=O)ncc2C(F)(F)F)c1 | 67 |
| CNC(=O)c1ccccc1Nc1nc(Nc2cccc(CS(C)(=O)=O)c2)ncc1C.O=CO [GSK1520489] | 91.8 |
| Cn1ccc2ncnc(Oc3ccc(NC(=O)Nc4cccc(C(F)(F)F)c4)c(Cl)c3)c21 | 41 |
| CN1CCN(CCNc2nc3cc(Oc4ccc(NC(=O)Nc5cc(C(F)(F)F)ccc5F)cc4)ccc3[nH]2)CC1.Cl.Cl [GW768504] | 8 |
| O=C(NCC1CC1)c1ccc(-c2cc(C(=O)NC3CC3)ccc2F)cc1 [GW810445] | 0 |
| N#Cc1cccc(C(=O)NC2CCN(c3ccnc(Nc4ccc(F)cc4)n3)C2)c1 (centres unmarked) [GSK1379708] | 0 |
| FC(F)(F)c1cc(Br)cc(Nc2nccc(-c3cnn4ncccc34)n2)c1 [GW810578] | 0 |
| Cc1ccn2nc(-c3ccc(F)cc3)c(-c3ccncc3)c2c1.Cl [GW457859] | 23 |
| C[C@@H](Oc1cc(-n2cnc3cc(-c4cnn(C)c4)ccc32)sc1C(N)=O)c1ccccc1Cl [GSK580432] | 82 |
| Cn1ccc2ncnc(Oc3ccc(NC(=O)Nc4cncc(C(F)(F)F)c4)c(Cl)c3)c21 | 19 |
| CS(=O)(=O)Nc1ccc(-c2ccnc3[nH]ccc23)cc1 [GSK993273] | 93.9 |
| O=C(Nc1n[nH]c2cc(-c3ccco3)ccc12)C1CC1 [SB-737447] | 79 |
| OCCn1cc(-c2cnc3nnn(Cc4ccc5ncccc5c4)c3n2)cn1 | 19 |
| Cc1ccc(Nc2ccnc(Nc3ccc4c(c3)CS(=O)(=O)C4)n2)cc1O.Cl [GW579362] | 95.7 |
| Cn1ccc2ncnc(Oc3ccc(NC(=O)Nc4cccc(C(F)(F)F)c4)c(F)c3)c21 | 23 |
| CCOC(=O)N1CCC(n2cnc(-c3ccc(F)cc3)c2-c2ccnc(N)n2)CC1 [SB-219952] | 35 |
| CCn1c(-c2nonc2N)nc2cncc(Br)c21 [SB-738004] | 17 |

| SMILES | %Inh [%] |
| --- | --- |
| Cl.c1ccc(Oc2ccc(Nc3ccnc4cc(-c5ccc(CN6CCNCC6)o5)ccc34)cc2)nc1 [GW567142] | 0 |
| COc1cccc(C2=C(Nc3cccc(Cl)c3)C(=O)NC2=O)c1 [SB-341556] | 1 |
| CS(=O)c1ccc(-c2coc3ccc(-c4n[nH]c(=O)o4)cc23)cc1 (centres unmarked) | 0 |
| COC(=O)Nc1nc2cc(Oc3ccc(NC(=O)Nc4cc(C(F)(F)F)ccc4Cl)cc3)ccc2[nH]1.Cl [GW697465] | 0 |
| Cn1cc(-c2cccc3c(N)c(C(N)=O)nnc23)cn1 | 60 |
| C[C@@H]1CCN(C(=O)N2CCCC2)C[C@@H]1N(C)c1ncnc2[nH]ccc12 | 2 |
| Cc1ccc2c(-c3ccnc(Nc4ccc(C(F)(F)F)cc4)n3)cnn2n1 [GW819776] | 22 |
| C[C@@H](Oc1cc(-n2cnc3cc(-c4ccncc4)ccc32)sc1C(N)=O)c1ccccc1Cl [GSK479719] | 100 |
| CCNCC(Cc1ccccc1)NC(=O)c1cc(Br)c(-c2ccnc3[nH]ccc23)s1.Cl.Cl (centres unmarked) [GSK1383280] | 72 |
| Cc1nnc(-c2ccc3occ(-c4ccc(S(C)=O)cc4)c3n2)o1 (centres unmarked) | 7 |
| COc1cc2nccc(Nc3ccc(Oc4ccccc4)cc3)c2cc1OC.Cl [GI261656] | 4 |
| COc1cccc(OC)c1C(=O)Nc1cccc(-c2nn3ccccc3c2-c2ccnc(Nc3cccc(F)c3)n2)c1 [GSK361065] | 19 |
| COc1cc(Nc2nccc(N3CCC(NC(=O)c4cccc(C#N)c4)C3)n2)cc(OC)c1OC (centres unmarked) [GSK1379751] | 89 |
| O=C(Nc1cccc(C(F)(F)F)c1)c1cccc(Oc2ccc3nccn3n2)c1 | 15 |
| CC(C)c1nc(-c2cccc(NS(=O)(=O)c3ccccc3)c2)c(-c2ccnc(Nc3ccc4c(c3)CN(C)CC4)n2)s1 [GSK1649598] | 24 |
| CN1CCN(CCCNc2nccc(-c3c(-c4ccc(F)cc4)nn4cc(C(N)=O)ccc34)n2)CC1 [GW622475] | 36 |
| CC(=O)c1c(-c2ccncc2)[nH]c(-c2ccncc2)c1C [GW493036] | 0 |
| COC(=O)c1cccc(NC(=O)NC2CCN(c3ccnc(NCc4ccc(F)cc4)n3)CC2)c1 [GSK1379860] | 6 |
